Laboratory results from ChEMBL document CHEMBL3988442, “University of Dundee, Small-Polar-MMV Screening Library” (2021).
Among all 38,000 compounds or so, about 1,200 (3.2%) showed an effect of 50% or more. The median lay at about -58%. The sample holds strong results, similar compounds and a random draw of the others, so the mix is not that of the screen.

test system: Plasmodium falciparum; assay: Calibr Malaria Delayed Death Assay SOP; assay type: functional, organism-based; parameters: scale not given: in the data most compounds retested in dose-response had high values; details: concentration 4.99e-06 (unit not given; other assays of the set use mol/L)

Compound	Percent Effect [%]
CCn1ccnc1CN(C)c1cc(C2CCCNC2)nc(C)n1 (centres undefined)	-40.5
Cc1ccc([C@]2(O)CC[C@H]3CN(Cc4cccnc4)C[C@H]32)nc1	-69.34
CC(C)[C@H](N)c1nnc(SCC(=O)Nc2ccc(Br)cc2)o1.Cl	-137.1
O=C(COCCc1ccccc1)N1CCCC(n2cncn2)C1 (centres undefined)	-37.64
CSCc1noc(CN2CC(Cc3ccccc3)CC2=O)n1 (centres undefined)	-65.09
CCCc1cncnc1N1CCC2(CCC(=O)N(C3CCCC3)C2)CC1	27.32
COc1cccc(CC2CCCN2CC(N)=O)c1 (centres undefined)	-61.65
Cc1ccc(-c2ccc(=O)n(CC(=O)Nc3nccs3)n2)cc1	-17.67
N#Cc1c(SCCN2CCOCC2)sc2c(O)cc(O)nc12	20.53
O=C(C1CC(=O)N(c2n[nH]c3cc(Br)ccc23)C1)N1CCSCC1 (centres undefined)	-122.2
Clc1ccc(OCCNC2(c3ccc(Br)cc3)CCOCC2)cc1	8.374
O=C(c1cccc(Cl)c1Cl)N1CCN(CC(O)Cn2cccn2)CC1 (centres undefined)	-16.31
CCCc1n[nH]c(C2CN(C(=O)CCn3ccccc3=O)CCO2)n1 (centres undefined)	-67.64
Cc1nc2c(c(NC3CCN(Cc4cccnc4)CC3)n1)CCNCC2	-53.07
CS(=O)(=O)C1(C(=O)NC2CCc3nccn3C2)CCCC1 (centres undefined)	-116.8
COCCN(Cc1nc2c(cnn2C)c(=O)[nH]1)C(C)c1ccccc1 (centres undefined)	-89.75
CCc1cc(=O)[nH]c(-c2ccc(NC(CO)CC(C)C)nc2)n1 (centres undefined)	-171.9
COCC(O)CNC(=O)c1cc(COc2ccc3c(c2)CCCC3)on1 (centres undefined)	-3.069
CCn1nc(C)c2nc(C(C)C)nc(NCc3ccccn3)c21	36.29
COc1ccccc1C(=O)Nc1nc2c(s1)CN(S(=O)(=O)C1CC1)CC2	-86.55
Cc1cc(CN2CCN(Cc3ccc(C#N)cc3F)CC2)no1	-21.87
CCN1CCC2(CC1)CC(NC(=O)N(C)C)c1cc(C)ccc12.O=C(O)C(F)(F)F (centres undefined)	-8.453

Compound	Percent Effect [%]
Fc1ccccc1OCCN1CCCCC1Cn1cncn1 (centres undefined)	-107.8
Cn1c(CN2CCCC(N3CCCCCC3)C2)cc(=O)n(C)c1=O (centres undefined)	-10.45
O=C(NCCc1nccs1)N1CCC(n2cccc2)CC1	-128.4
COc1ccc(C(C)NCc2cccs2)cc1Cn1cccn1 (centres undefined)	28.81
Cn1cc(CN2CCCC(CCc3ccc(F)c(F)c3)C2)cn1 (centres undefined)	69.99
CCOCc1ncn2c1CN(C(=O)Nc1cccc(F)c1)CC2	-77.13
CC(Cn1cccn1)NC(=O)N1CCN(Cc2cccnc2)CC1 (centres undefined)	-145.3
O=C(NC1CCNC1)C1(N2CCCCC2)Cc2ccccc2C1 (centres undefined)	33.42
O=C(NC1CCN(c2ccccc2OC(F)F)C1)c1cccnc1 (centres undefined)	-43.56
CN1CCN(c2ccccc2NC(=O)NCCc2ccc(O)cc2)CC1	-22.54
Cc1n[nH]cc1CNCC1(c2ccccc2Cl)CCOCC1	55.9
Cn1ccnc1CN1CCCC(CCc2ccc(F)c(F)c2)C1 (centres undefined)	73.33
CCC(CNC1CCN(C(=O)N(C)C)CC1)Oc1ccccc1C (centres undefined)	72.22
O=C(CO)N1C[C@H]2CN(Cc3cccc(F)c3)C(=O)[C@H]2C1	-121.2
CCn1nccc1C(=O)NC(Cn1cccn1)C(C)(C)C (centres undefined)	-34.87
CCC(=O)N1CC[C@H]2[C@H](C[C@@H](CN3CCCC3)N2c2nccs2)C1.O=C(O)C(F)(F)F.O=C(O)C(F)(F)F	-82.37
Fc1ccc(CN2CCC3(CC2)CN(c2ccccn2)CCO3)cc1.O=C(O)C(F)(F)F.O=C(O)C(F)(F)F	46.67
O=C(NCCOc1ccc(Cl)cn1)Nc1nccs1	-1.653
COc1c(C)cnc(CN(C)C2CCOC3(CCOCC3)C2)c1C (centres undefined)	-5.784
CN1CCN(c2ccccc2CNC(=O)Cc2ccccc2F)CC1	75.84
O=C(NCc1nnc2n1CCCC2)c1cn(-c2ccccc2)nn1	-72.42
O=C(NCc1ccco1)[C@H]1CC[C@@H]2[C@@H](CCN2c2ncccn2)O1.O=C(O)C(F)(F)F	-5.9

Compound	Percent Effect [%]
CC(=O)c1cn(CCC(=O)Nc2c3c(nn2C)CSC3)c2ccccc12	26.69
COc1ccccc1C1(C(=O)NCCN2CCOCC2)CCOCC1	-173.3
Cc1nc(C)n(CC2CN(CCCOc3ccccc3)CCO2)n1 (centres undefined)	-31.23
Cc1cccc(CNC2CCCc3c2cnn3C)c1.Cl (centres undefined)	-40.76
CCCn1ncc(CN2C[C@@H]3CCCN3C[C@H]2Cc2ccccc2)c1C	55.8
Cc1noc([C@@H]2CCO[C@@H]3CCN(Cc4nccs4)C[C@@H]32)n1	-49.2
O=C1CCNc2ccccc2CN1Cc1ccco1	-58.24
CN(C)CCn1c2c(ccc1=O)CC(NC(=O)c1cnccn1)CC2.O=C(O)C(F)(F)F (centres undefined)	-12.74
O=C1CCNc2ccc(F)cc2CN1Cc1ccccc1	-35.83
CO[C@H]1CCN(Cc2cccs2)[C@@H]2CN(Cc3ccncc3)C[C@H]12.O=C(O)C(F)(F)F.O=C(O)C(F)(F)F.O=C(O)C(F)(F)F	59.98
Cc1cc(C)cc(NCCC(=O)NC2CCCCC2)c1	-32.74
Cn1cc(CNCCNC(=O)Cc2ccccc2)c(-c2cccnc2)n1	7.378
COc1ccccc1COCC(O)CN(C)Cc1cccc(Cl)c1 (centres undefined)	-103.6
c1ccc(-c2noc(CCCN3CCCC3Cn3cccn3)n2)cc1 (centres undefined)	29.02
Fc1cccc(N2CCCC3(CN(Cc4cccnc4)CCO3)C2)c1.O=C(O)C(F)(F)F.O=C(O)C(F)(F)F.O=C(O)C(F)(F)F (centres undefined)	64.23
CNc1c(NCc2ccco2)c(=O)c1=O	-69.06
O=C(c1ccc2[nH]c(=O)[nH]c2c1)N1CCC(Nc2cccnn2)CC1	-46.87
Cc1nc2c(c(NCc3ccc(-c4ccccn4)s3)n1)CCNCC2	73.48
CN(Cc1cc(Br)cs1)Cc1nnsc1Cl	-124.6
COc1ccc(NC(=O)N(CCO)Cc2ccsc2)cc1	-36.74
